Values joined by “and” are separate entries in the source; they are usually repeats but may differ in a detail not shown here. Equal entries are not always repeated. Inconclusive results are not listed. Entries that show only a call come without a potency. Unmarked numbers belong to inactive results. Active and inactive are the calls of the source. The call rests on the fitted dose curve; in most records, active means well fitted cell-killing curve with a large enough effect in the repeat runs; inconclusive means weak or mixed curves, or effect the other way; inactive means flat fitted curve, though single readings scatter.
Experiment: qHTS assay to identify small molecule agonists of the androgen receptor (AR) signaling pathway in the presence of an antagonist - cell viability counter screen (AID 1259379); further: nearly all actives have a fitted effect of over 25% in size
Conditions: MDA-kb2 viability, CellTiter-Fluor, 16 h; series mostly up to 92.4 µM; activity change, negative = cytotoxicity: at the top concentration
Text: National Center for Advancing Translational Sciences [NCATS]
NIH Chemical Genomics Center [NCGC]
U.S. Environmental Protection Agency [EPA]
National Institutes of Environmental Health Sciences [NIEHS]
National Toxicology Program [NTP]
U.S. Food and Drug Administration [FDA]
Androgen receptor (AR) is an important member of nuclear receptor family. Its signaling plays a critical role in AR-dependent prostate cancer and other androgen related diseases. Considerable attention has been given in the past decades to develop methods to study and screen for the environmental chemicals that have the potential to interfere with metabolic homeostasis, reproduction, developmental and behavioral functions. Therefore AR binding assay for screening against androgen agonists and antagonists can be used to identify potential endocrine disruptors.
MDA-kb2 cells (from ATCC, deposited by Wilson et al.) are human breast carcinoma cells that were stably transfected with a luciferase reporter gene under control of the MMTV promoter that contains response elements for both androgen receptor (AR) and glucocorticoid receptor (GR). This particular screening for measuring luciferase reporter gene activity using MDA-kb2 cells against Tox21 10K library compounds is a confirmation study on agonist mode screening in the presence of AR-antagonist compound (Nilutamide) at 3.0uM final concentration. The cytotoxicity of the compounds was tested in parallel by measuring the cell viability using CellTiter-Fluor assay system (Promega, Madison, WI) in the same wells.
Tox21 Assay Protocol Summary:
MDA-kb2 cells (cells cultured without CO2) were dispensed at 3,000 cells/well in 4uL of culture medium into white wall/solid-bottom 1536-well plates (Corning Life Sciences, Corning, NY) using a Multidrop Combi (Thermo Fisher Scientific Inc., Waltham, MA) dispenser. The assay plates were incubated at 37C and 0% CO2 for 5hr. One uL of 3.0uM (final concentration) Nilutamide or assay buffer was added using two separate tips of Flying Reagent Dispenser (FRD, Aurora Discovery, San Diego, CA). Then 23nL of compounds dissolved in DMSO at 15 concentrations and positive controls were transferred to the assay plates using a Pintool station (Wako, San Diego, CA). The assay plates were incubated at 37C and 0% CO2 for 16 hr. After 15hr incubation at 37C, 1uL/well CellTiter-Fluor reagent (Promega Corporation) was added to each well of the assay plates using FRD. After 1hr incubation at 37C and 0% CO2, the fluorescence signal was measured using a ViewLux plate reader (PerkinElmer, Shelton, CT).
With `COc1ccc2cc3[n+](cc2c1OC)CCc1cc2c(cc1-3)OCO2` the Potency was 4.89 µM (active) and 8.41 µM (active).
In the case of `Cc1ccccc1C=O`, the Potency is reported as “inactive”.
In the case of `COc1c2ccoc2cc2oc(=O)ccc12`, the Potency is reported as “inactive”.
With `O=C1C(N(CO)C(=O)NCO)N(CO)C(=O)N1CO` (stereo not given) the Potency was “inactive”.
For `CC(=O)c1nccs1`, the Potency was “inactive”.
For `O=C(Cl)c1ccc(C(=O)Cl)cc1`, the Potency was “inactive”.
For `Cc1ncc(CO)c(CO)c1O`, the Potency was “inactive”.
With `CCc1cccc(O)c1` the Potency was “inactive”.
For `COC(=O)OC`, the Potency was “inactive”.
In the case of `Cc1cc(C)cc(O)c1`, the Potency is reported as “inactive”.
With `O=C(O)Cc1c[nH]c2ccccc12` the Potency was “inactive”.
For `CCN(CC)CCNC(=O)c1ccc(N)cc1`, the Potency was “inactive”.
For `CN=C(NC#N)NCCSCc1nc[nH]c1C`, the Potency was “inactive”.
With `CC(=O)OC/C=C(\C)CCC=C(C)C` the Potency was “inactive”.
For `OC1CCCCC1`, the Potency was “inactive”.
For `O=C1O[C@H]([C@H](O)CO)C(O)=C1O`, the Potency was “inactive”.
In the case of `OB(O)O`, the Potency is reported as “inactive”.
In the case of `CCCCCCCCCCCC(=O)N(C)CC(=O)O`, the Potency is reported as “inactive”.
In the case of `CC(C)(C)NC[C@H](O)COc1nsnc1N1CCOCC1`, the Potency is reported as “inactive”.
With `NC1CCCCC1N` (stereo not given) the Potency was “inactive”.
With `CC(CN1c2ccccc2Sc2ccccc21)N(C)C` (stereo not given) the “activity change, negative = cytotoxicity” value was -11.1% [at 42.5 µM].
In the case of `C=CC(=O)NCOCCCC`, the Potency is reported as “inactive”.
For `C=C(CC(=O)O)C(=O)O`, the Potency was “inactive”.
With `CN1CCCC1=O` the Potency was “inactive”.
For `CCCOC(=O)NCCCN(C)C`, the Potency was “inactive”.
For `Cc1ccccc1Cl`, the Potency was “inactive”.
With `CS(=O)(=O)c1ccc(Cl)cc1` the Potency was “inactive”.
With `Brc1ccc(Oc2ccc(Br)cc2)cc1` the Potency was “inactive”.
For `CC1(C)C(=O)N(Cl)C(=O)N1Cl`, the Potency was “inactive”.
For `O=c1n(CCCN2CCN(c3cccc(Cl)c3)CC2)nc2ccccn12`, the Potency was “inactive”.
With `Cc1ccc(C)c(S(=O)(=O)O)c1` the Potency was “inactive”.
In the case of `COc1ccc(N)c(OC)c1`, the Potency is reported as “inactive”.
In the case of `Clc1cccc(Cl)c1NC1=NCCN1`, the Potency is reported as “inactive”.
For `CC[N+](CC)(CC(=O)Nc1c(C)cccc1C)Cc1ccccc1`, the Potency was “inactive”.
With `CC(=O)OCc1ccc2c(c1)OCO2` the Potency was “inactive”.
With `O=[N+]([O-])c1cc(C(F)(F)F)ccc1Cl` the Potency was “inactive”.
For `N[C@@H](Cc1cc(I)c(Oc2ccc(O)c(I)c2)c(I)c1)C(=O)O`, the Potency was “inactive”.
For `COC(=O)/C=C\C(=O)OC`, the Potency was “inactive”.
In the case of `CC(=O)OC(C)(C)C1CC=C(C)CC1` (stereo not given), the Potency is reported as “inactive”.
With `C[Si](C)(C)N[Si](C)(C)C` the Potency was “inactive”.

Reference: PubChem BioAssay (Tox21)
Potency means the concentration at half of the fitted maximal effect.
